Assay [1] can be described thus: NCI Yeast Anticancer Drug Screen. Data for the rad50 strain (AID 155).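 Note: 0% = growth of vehicle-only cultures of the same strain.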 Particulars: S. cerevisiae rad50 strain growth inhibition; at 50.0 µM; stronger effect = higher value. In a few lines:
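Yeast carrying a defined DNA repair defect were exposed to test compounds, and growth was compared with vehicle-treated controls to give percent inhibition.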

Assay [2] is described as follows: NCI Yeast Anticancer Drug Screen. Data for the mec2-1 strain (AID 157). The following applies: S. cerevisiae mec2-1 strain, at 50.0 µM, stronger effect = higher value. In a few lines:
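Growth inhibition is read against vehicle-treated controls after compound exposure of the mec2-1 yeast strain, which is defective in DNA damage repair or cell cycle control.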

Assay [3] can be described thus: NCI Yeast Anticancer Drug Screen. Data for the sgs1 mgt1 strain (AID 161).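 Note: 0% = growth of cultures given vehicle only.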 The following applies: S. cerevisiae sgs1 mgt1 strain, at 50.0 µM, stronger effect = higher value. In a few lines:
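Percent growth inhibition was derived by comparing compound-exposed mutant yeast with vehicle-exposed cultures. The strain carries alterations in DNA damage repair.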

A short description of assay [4]: NCI Yeast Anticancer Drug Screen. Data for the cln2 rad14 strain (AID 165).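 Note: 0% = growth equal to vehicle treated cultures.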 Particulars: S. cerevisiae cln2 rad14 strain, at 50.0 µM, stronger effect = higher value. In a few lines: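 Growth inhibition, relative to vehicle-treated controls, is the read-out. The test organism is a yeast strain with defined genetic alterations, cln2 rad14.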
A short description of assay [5]: NCI Yeast Anticancer Drug Screen. Data for the bub3 strain (AID 167). The following applies: S. cerevisiae bub3 mutant strain, at 50.0 µM, stronger effect = higher value. In a few lines: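 Compounds were applied to a genetically altered yeast strain carrying a cell-cycle control defect. Growth inhibition was scored against vehicle-treated controls.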
Assay [6] in a line: NCI Yeast Anticancer Drug Screen. Data for the mlh1 rad18 strain (AID 175). The following applies: S. cerevisiae mlh1 rad18 strain growth inhibition; at 50.0 µM; stronger effect = higher value. In a few lines:
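Cells of a genetically altered yeast strain, deficient in DNA damage repair, were treated with compound. Their growth was then compared with that of vehicle-treated cultures to give inhibition.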

The panel holds about 79,000 compounds, 15% with a hit somewhere; the sample as a whole holds those more often. Unmarked numbers belong to inactive results. Active and inactive are the calls of the source. Cut-off read from the data, not from the text of the source: active = growth inhibition above about 70%; inactive = the rest.

Turning to `O=Cc1c(CO)cc(O)c(O)c1O`, the growth inhibition in assay [1] is -12.4%; in assay [2] it was -0.1%; in assay [3], 16.1%; in assay [4] it was -30.6%; in assay [5], 2.9%; in assay [6], 6.55%.
Turning to `C/C(=N/NS(=O)(=O)c1ccc(C)cc1)C(C)C`, the growth inhibition was 3.05% in assay [1]; 1.75% in assay [2]; 10.8% in assay [3]; -6.85% in assay [4]; 3.4% in assay [5]; 23.8% in assay [6].
As to `CN(/N=C/C=N/N(C)C1=NCCCCN1)C1=NCCCCN1`, the growth inhibition in assay [1] was -13.6%; in assay [2] it was -11.3%; in assay [3], -22.2%; in assay [4] it was 0.7%; in assay [5], 7.55%; in assay [6] it was -11.8%.
Consider `O=[N+]([O-])c1ccc(C[Se]c2ncnc3c2ncn3C2OC(CO)C(O)C2O)cc1` (centres undefined), for which the growth inhibition in assay [1] was -15.1%; in assay [2], -7%; in assay [3], 13.6%; in assay [4] it was -32.2%; in assay [5] it was 0.6%; in assay [6], -8.35%.
On to `COC(=O)C1Cc2cc(OC)c(OC)cc2C(c2ccc(OC)c(OC)c2)C1C(N)=O` (centres undefined), for which the growth inhibition in assay [1] is -7.9%; in assay [2] it was 11.3%; in assay [3], -8.3%; in assay [4], 0.25%; in assay [5] it was -0.9%; in assay [6], -1.95%.
Take `c1ccc2c(c1)CNNC2`: the growth inhibition in assay [1] is 11.3%; in assay [2], -4.4%; in assay [3], -5.55%; in assay [4] it was 11.3%; in assay [5], 15.8%; in assay [6] it was -8.1%.
For `O=C1CCC(C(=O)Nc2ccc(Cl)c(Cl)c2)N1` (centres undefined), the growth inhibition in assay [1] was 1.75%; in assay [2], 10.6%; in assay [3], 8.5%; in assay [4], -10.7%; in assay [5], 1.1%; in assay [6] it was -8.15%.
With `O=C1OC(c2ccc(Cl)cc2)=N/C1=C\c1c(Cl)cccc1Cl`, the growth inhibition in assay [1] was 6.9%; in assay [2] it was -1.3%; in assay [3] it was 11.9%; in assay [4], 11.9%; in assay [5], 5.9%; in assay [6], -13.7%.
For the molecule `CC(COc1ccccc1)OC=O` (centres undefined), the growth inhibition in assay [1] was 10.6%; in assay [2] it was -2.65%; in assay [3], 8.2%; in assay [4] it was -24.4%; in assay [5], -13.8%; in assay [6], 8.65%.
For `C#CCC(C)(C)C(N)=O`, the growth inhibition was -10.7% in assay [1]; -6.85% in assay [2]; 3.4% in assay [3]; -35.8% in assay [4]; -6.05% in assay [5]; -8.5% in assay [6].
For `CCC(/C=N/Nc1ccc([N+](=O)[O-])cc1[N+](=O)[O-])(CC)CC`, the growth inhibition in assay [1] is -2.85%; in assay [2] it was -8.75%; in assay [3] it was -6.25%; in assay [4], 0.25%; in assay [5] it was -2.85%; in assay [6] it was 6.8%.
In the case of `COc1cc(/C=C/C(=O)OCC23CC[C@@]4(C(=O)O)CCC(C)[C@H](C)C4C2=CCC2[C@@]4(C)CC[C@H](O)C(C)(C)C4CC[C@]23C)ccc1O` (some centres undefined), the growth inhibition in assay [1] is 20.2%; in assay [2] it was 9.95%; in assay [3] it was 26.6%; in assay [4], 4.85%; in assay [5], -1.6%; in assay [6], 6.9%.
In the case of `CC1(C)C(=NNc2ccccc2)C(C)(C)C1=NNc1ccccc1`, the growth inhibition in assay [1] is 14.8%; in assay [2], 63%; in assay [3], 15.5%; in assay [4], 79.9% (active); in assay [5], 96.2% (active); in assay [6], 33%.
As for `O=[N+]([O-])C(CO)(CO)c1ccccc1`, the growth inhibition is 25.3% in assay [1]; 2.4% in assay [2]; 6% in assay [3]; 18.8% in assay [4]; 3.55% in assay [5]; 15.7% in assay [6].
In the case of `CCN(CC)CCCNc1[nH]ncc2c(C)c3nc4ccccc4c3cc12`, the growth inhibition is 14.1% in assay [1]; -10.2% in assay [2]; 14.7% in assay [3]; 10.1% in assay [4]; 9.4% in assay [5]; -4.05% in assay [6].
In the case of `N#C/C(=C\N1CCNC1=S)C(=O)c1ccc2ccccc2c1`, the growth inhibition in assay [1] is 23.1%; in assay [2], 1.75%; in assay [3], -1.7%; in assay [4], 0.55%; in assay [5], 14.7%; in assay [6], 11.6%.
`COC12OCCN(C)C1=CC(=O)C1=NNC(C)C12` (centres undefined): the growth inhibition was -37% in assay [1]; -1.6% in assay [2]; -8% in assay [3]; -27% in assay [4]; -11.8% in assay [5]; -36.5% in assay [6].
In the case of `CCN(CC)C(=O)CNC(=O)C(c1ccccc1)c1ccccc1`, the growth inhibition in assay [1] is 4.25%; in assay [2], -6.2%; in assay [3] it was 1.4%; in assay [4] it was -9.7%; in assay [5] it was 6.35%; in assay [6], -8.05%.
For `COc1cccc(C2OC(N)=C(O)C2=O)c1` (centres undefined), the growth inhibition in assay [1] is -10.8%; in assay [2] it was 1.9%; in assay [3], 3.6%; in assay [4] it was -11.2%; in assay [5] it was 2.45%; in assay [6] it was 22.2%.
For `O=C(Nc1ccc(Cc2ccc(NC(=O)Nc3nc4ccccc4s3)cc2)cc1)Nc1nc2ccccc2s1`, the growth inhibition in assay [1] is -5.15%; in assay [2], -17.4%; in assay [3], -2.25%; in assay [4] it was 19.2%; in assay [5] it was 21.6%; in assay [6], -4.5%.
Consider `CC1=C(C)C(N(C)C)CS(=O)(=O)O1` (centres undefined), for which the growth inhibition was 6.35% in assay [1]; -18.4% in assay [2]; -0.7% in assay [3]; -47% in assay [4]; -11.2% in assay [5]; -7.9% in assay [6].
Regarding `CC(C)N1C(=O)NC(=O)C12CCN(Cc1ccccc1)CC2`, the growth inhibition in assay [1] is -1.5%; in assay [2], -1.65%; in assay [3] it was -5.9%; in assay [4], -1.7%; in assay [5], 11.6%; in assay [6], -13.7%.
Take `COc1ccc(C(=O)Cc2nc3nnc(N)n3nc2CC(=O)c2ccc(OC)cc2)cc1`: the growth inhibition is -9.35% in assay [1]; 2.1% in assay [2]; -0.75% in assay [3]; -0.75% in assay [4]; 16.4% in assay [5]; 15.7% in assay [6].
Consider `CCOC(=O)c1cc(C=O)oc1C`, for which the growth inhibition in assay [1] was 6.8%; in assay [2], -4.2%; in assay [3] it was -8.1%; in assay [4], -42.6%; in assay [5], 2%; in assay [6] it was -0.75%.
Regarding `c1cn(C23C4C5C6C4C2C6C53)cn1` (centres undefined), the growth inhibition in assay [1] is 2.65%; in assay [2] it was -11.2%; in assay [3] it was 2.5%; in assay [4] it was 18.1%; in assay [5], -6%; in assay [6], 15.9%.
In the case of `COC(=O)C1(C(=O)OC)O[C@@H](c2ccccc2)[C@H]2C(=O)N(C)C(=O)[C@H]21`, the growth inhibition was 7.05% in assay [1]; 0.9% in assay [2]; 7.45% in assay [3]; 8.8% in assay [4]; -1.1% in assay [5]; 13.8% in assay [6].
Regarding `O=C(O)c1ccc(OS(=O)(=O)c2ccccc2)cc1`, the growth inhibition was 26.5% in assay [1]; 8.1% in assay [2]; 39.7% in assay [3]; 22.4% in assay [4]; 46.9% in assay [5]; 16.3% in assay [6].
Turning to `NC(=O)[C@@H]1CCCN1C(=O)c1cccnc1`, the growth inhibition in assay [1] is -14.9%; in assay [2] it was -18.2%; in assay [3], -12.9%; in assay [4] it was -14.7%; in assay [5], 4.75%; in assay [6], -13%.
For `OC(c1ccncc1)(c1ccc(Cl)cc1)c1cccs1` (centres undefined), the growth inhibition is 6.35% in assay [1]; 11.2% in assay [2]; 6.95% in assay [3]; -5.2% in assay [4]; 21.4% in assay [5]; 7.7% in assay [6].
As to `c1ccc2c(N=C(Nc3cccc4ccccc34)c3cccc4ccccc34)cccc2c1`, the growth inhibition was 20.4% in assay [1]; 19.6% in assay [2]; 35.8% in assay [3]; 28.9% in assay [4]; 17.3% in assay [5]; 13.6% in assay [6].
Consider `C=CCc1cc(OC)c2c(c1)C(O)CC(c1ccccc1)O2` (centres undefined), for which the growth inhibition in assay [1] is 15.2%; in assay [2] it was -24.6%; in assay [3] it was -34.6%; in assay [4], -6.2%; in assay [5], 2.9%; in assay [6], 1.55%.
`Cc1ncc2c(n1)NC(c1ccc([N+](=O)[O-])cc1)NC2` (centres undefined): the growth inhibition in assay [1] was 0.45%; in assay [2] it was -2.9%; in assay [3], -16.6%; in assay [4], -3.7%; in assay [5], 14.7%; in assay [6], -1.7%.
Take `CN(C)Cc1c(-c2ccc(Br)cc2)oc(-c2ccc(Br)cc2)c1Br`: the growth inhibition in assay [1] is -31.1%; in assay [2] it was -8.7%; in assay [3] it was -13.9%; in assay [4], -10.4%; in assay [5], 4.5%; in assay [6], 7.2%.
`CC1=NN(c2ccc([N+](=O)[O-])cc2)C(=O)C1`: the growth inhibition in assay [1] is 25.6%; in assay [2], 0.25%; in assay [3] it was 22.6%; in assay [4], 6.1%; in assay [5], 25.6%; in assay [6], 36.9%.
For `CCOC(=O)C1CSC(N)=N1` (centres undefined), the growth inhibition in assay [1] is 4.45%; in assay [2], -38.9%; in assay [3], -11.8%; in assay [4], -29.4%; in assay [5] it was 5.65%; in assay [6], -7.8%.
For `CC(O)COC(C)c1ccccc1` (centres undefined), the growth inhibition in assay [1] was 9.05%; in assay [2], 0.3%; in assay [3], -0.7%; in assay [4] it was 5.35%; in assay [5], -6.45%; in assay [6], 2.1%.
In the case of `O=C(NC(=O)C(Cl)Cl)OC1c2cc(Cl)ccc2-c2c(Cl)cc(Cl)cc21` (centres undefined), the growth inhibition is 99.1% (active) in assay [1]; 99.5% (active) in assay [2]; 99.3% (active) in assay [3]; 98.8% (active) in assay [4]; 97.8% (active) in assay [5]; 99.2% (active) in assay [6].
In the case of `OC1C(OCc2ccccc2)OC(COCc2ccccc2)C(OC2OC(COCc3ccccc3)C(OCc3ccccc3)C(OCc3ccccc3)C2OCc2ccccc2)C1OCc1ccccc1` (centres undefined), the growth inhibition in assay [1] was -2.1%; in assay [2], -9.85%; in assay [3], -13.8%; in assay [4] it was -8.65%; in assay [5] it was -3.3%; in assay [6], -3.6%.
As for `CCOP(=O)(OCC)/C(=C\n1ccc(=O)[nH]c1=S)C(=O)OC`, the growth inhibition in assay [1] is -54.8%; in assay [2] it was -54%; in assay [3], -27.4%; in assay [4], -8.6%; in assay [5] it was -28%; in assay [6], -53.5%.

The record behind these values is PubChem BioAssay (NCI).
